According to PMC4242493, “Sequence specificity incompletely defines the genome-wide occupancy of Myc”:
The full ranking holds about 33,000 sequences; the median of “normalized occupancy” is about 0.075, and the highest 2% start at about 0.095. The entries come from a sample that favours the highest values as a whole.

target: MaxL homodimer (Homo sapiens, UniProt P61244 1-160); test: universal protein-binding microarray (PBM); PBS-based mixture, 10 nM His-tagged protein dimer, 2% milk, 200 ng/uL BSA, 50 ng/uL salmon testes DNA, 0.02% TX-100; detection with Alexa 488 anti-His antibody;; high values mean tight binding; settings: protein: recombinant; tags: C-terminal His-tag (pET21a); chain copies: 2; dsDNA, one strand shown
Procedure, shortened: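 His-tagged protein dimer at 10 nM was incubated on Agilent 4 x 44 K arrays with the 'all 10-mer' universal design. Bound protein was tagged with 10 ng/μL fluorophore-conjugated anti-His antibody, and arrays were scanned on a GenePix 4400A. Binding occupancy for each 8-mer is its fluorescence intensity normalised to the highest-ranked 8-mer's intensity.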

Sequence of MaxL homodimer (P61244 whole entry): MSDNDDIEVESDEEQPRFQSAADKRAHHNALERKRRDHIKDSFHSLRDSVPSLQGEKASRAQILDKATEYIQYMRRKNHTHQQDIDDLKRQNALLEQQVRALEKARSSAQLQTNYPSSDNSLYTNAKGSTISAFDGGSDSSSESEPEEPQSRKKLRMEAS

| Sequence | binding signal [normalized occupancy] |
| --- | --- |
| CCGTGGAA | 0.0755 |
| AGCTGAAA | 0.0723 |
| CATGGGGG | 0.0995 |
| CTCATGAG | 0.0946 |
| AGCGTGCC | 0.0969 |
| ACATGATA | 0.0928 |
| CCGTGAGA | 0.0755 |
| ACGAACAG | 0.0753 |
| AAAACGAT | 0.0742 |
| ATGGCATG | 0.0968 |
| AACACGCC | 0.0909 |
| AACAAGCC | 0.0718 |
| GCAGCACA | 0.0778 |
| ACCGTGAC | 0.0781 |
| ACACGAGT | 0.0979 |
| CGCACCAA | 0.0722 |
| AGGTTTTA | 0.0742 |
| CATGTACA | 0.0958 |
| CGCACGAA | 0.0816 |
| TACCTTGA | 0.0849 |
| CATGAGGC | 0.109 |
| ACTTTTAT | 0.0748 |
| CATGTGCG | 0.181 |
| CCGTGAGG | 0.0784 |
| AGCATATA | 0.0807 |

| Sequence | binding signal [normalized occupancy] |
| --- | --- |
| ATATGCCA | 0.0822 |
| CGTGCTAA | 0.0881 |
| GCATGACA | 0.088 |
| TACATGGA | 0.0848 |
| CACGCGTA | 0.121 |
| AGCATGAC | 0.0962 |
| CCAATGGA | 0.0747 |
| ACTTGACA | 0.0819 |
| CACATGCA | 0.138 |
| CAAATGAC | 0.0825 |
| GACATGTC | 0.0872 |
| ACTTAAAT | 0.0746 |
| CTCTATTA | 0.0807 |
| ACACGGCC | 0.0719 |
| ATCGCGTA | 0.0764 |
| CCCTCGAA | 0.0795 |
| GATGGCAA | 0.0752 |
| ACCCTGCA | 0.0751 |
| CCTTAACC | 0.0754 |
| GATATAAA | 0.0756 |
| AAAATTGA | 0.0757 |
| GACATCCC | 0.0774 |
| ATCTGATG | 0.0779 |
| AATATAAG | 0.0817 |
| GGAGCCAA | 0.0767 |

| Sequence | binding signal [normalized occupancy] |
| --- | --- |
| CCACCTGC | 0.0984 |
| ACTTGTGC | 0.0751 |
| AGTTGGTC | 0.0747 |
| CACGTTTC | 0.105 |
| CCATGGCG | 0.0768 |
| ATACGTAT | 0.0856 |
| GCATGCGA | 0.119 |
| ACCCCATC | 0.0823 |
| CGCGACGA | 0.0728 |
| GCATAGCC | 0.0775 |
| CGGGGGCA | 0.0747 |
| GACGCATC | 0.077 |
| ATTCCGAC | 0.0732 |
| ACGACGTC | 0.0746 |
| TACATACA | 0.092 |
| AAATGCTA | 0.0773 |
| ACGTGCTC | 0.108 |
| GTTTCCTA | 0.0787 |
| AGCATGTA | 0.106 |
| CGAGATGC | 0.078 |
| AGACTGTA | 0.0748 |
| ACCACGGT | 0.0803 |
| AGCTGACA | 0.0754 |
| CTCGTTTC | 0.0748 |
| ATGCATTA | 0.0869 |

| Sequence | binding signal [normalized occupancy] |
| --- | --- |
| ACATATGT | 0.0906 |
| AGTATGCG | 0.077 |
| GCGACAGA | 0.0794 |
| GCATGTGA | 0.157 |
| AACAGGTG | 0.102 |
| ACGTGCTG | 0.0935 |
| AAGACATG | 0.0912 |
| CCCGTGCC | 0.0787 |
| CCATGCGA | 0.1 |
| CTAGCACA | 0.0827 |
| CAATGCGC | 0.0788 |
| CCGTGGCA | 0.077 |
| ACTCATGC | 0.0969 |
| TATGAGGA | 0.0851 |
| ACGTGAAG | 0.1 |
| ACACCAGT | 0.0764 |
| AACGCCTG | 0.0733 |
| AACACACA | 0.0847 |
| ACCGTGGG | 0.0732 |
| CAATTTCA | 0.0751 |
| ATTGAACG | 0.082 |
| ACGTGGTA | 0.115 |
| CATGGGGC | 0.0935 |
| CAGCATAC | 0.0829 |
| CTACTAGA | 0.0787 |

| Sequence | binding signal [normalized occupancy] |
| --- | --- |
| CTGTTGTA | 0.0736 |
| AGCACGAT | 0.0857 |
| GGTCTTTA | 0.0763 |
| CATATTGA | 0.0806 |
| AGGCACGC | 0.0914 |
| ACGCGCCT | 0.0828 |
| GATGTGTA | 0.0848 |
| ATGCACGA | 0.0913 |
| CGTGATCA | 0.0962 |
| AATTAATC | 0.0741 |
| CGCAAGAG | 0.0757 |
| TAAAGGAA | 0.0741 |
| ATCATGGG | 0.0858 |
| CATACACC | 0.0901 |
| CAGTTGCA | 0.0721 |
| CTTCACCA | 0.085 |
| AGCGTGAG | 0.091 |
| ACAACATA | 0.0833 |
| CTAAGGTC | 0.0732 |
| AAACCCAA | 0.0746 |
| CTTAATCA | 0.073 |
| CTTCATGC | 0.0794 |
| TCACGAAA | 0.0755 |
| GTCATGGA | 0.0831 |
| CATATGTA | 0.0972 |

| Sequence | binding signal [normalized occupancy] |
| --- | --- |
| AGAATGTG | 0.0881 |
| ACAAGGCT | 0.0781 |
| ATGATTGG | 0.0808 |
| AACCCCCC | 0.0825 |
| CATACACA | 0.0892 |
| CCCCGCAG | 0.072 |
| AAACATCC | 0.0762 |
| CGTGTTCA | 0.1 |
| ACCCATGC | 0.108 |
| CACATGGA | 0.162 |
| CGAATAGA | 0.0736 |
| AATTATCG | 0.0772 |
| AGCCATGA | 0.0819 |
| ACCCCCCA | 0.0865 |
| CACGTTCA | 0.0904 |
| ACGAAAGC | 0.0763 |
| GCGTGTTA | 0.101 |
| GAGCATAC | 0.0789 |
| GGCGCACA | 0.0793 |
| AATGCACC | 0.0777 |
| ACGCACGG | 0.0828 |
| AGGTGCAT | 0.0863 |
| ACCCGCTG | 0.0761 |
| ACGCCTGC | 0.0743 |
| CTGTGTGC | 0.0783 |

| Sequence | binding signal [normalized occupancy] |
| --- | --- |
| ACCACCTC | 0.0834 |
| CCTCGTGC | 0.133 |
| CACGCTGG | 0.113 |
| ACCGCGCG | 0.0856 |
| CAAAATGG | 0.0769 |
| CACGGGGG | 0.101 |
| GCTATACA | 0.0815 |
| GCACCTGC | 0.0846 |
| CCTAGTGC | 0.0733 |
| GCGTGCCC | 0.0965 |
| ACTATGCG | 0.0817 |
| AATACATG | 0.0934 |
| GTACGTTA | 0.0781 |
| TCACGCAA | 0.0764 |
| AACGTTTA | 0.0757 |
| CATATGAA | 0.088 |
| CGGATGCC | 0.0725 |
| CCAGAATC | 0.0733 |
| TATTCCGA | 0.072 |
| CCGAATGA | 0.0745 |
| GCCATCAC | 0.0781 |
| CACATGCC | 0.134 |
| CCCACGCC | 0.099 |
| CGCTTATA | 0.0805 |
| GAGGGGAA | 0.0755 |
